Hit rate of the full screen: of about 340,000 compounds, about 3,300 (0.97%) were called active.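 How the source made its calls: active means maximum activity change below -70%; inconclusive means maximum activity change from -70% to -50%; inactive means maximum activity change above -50%.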 The full list was thinned out, with actives kept by preference.
On the % scale 0 is the no-effect control and ±100 the full control effect.

The assay has as its system Potassium voltage-gated channel subfamily H member 2, brain isoform KCNH2 3.1 (human). Put plainly: qHTS for Inhibitors of KCHN2 3.1: Mutant qHTS. The settings on record: U2OS KCNH2 3.1, thallium flux FluxOr; hits give low values. An excerpt: Many antipsychotic drugs that inhibit the neurotransmitter dopamine also bind to hERG1 channel which might help explain their antipsychotic activity but also produces cardiac side effects. The discovery of the novel KCNH2 3.1 isoform offers a potential new target for the development of antipsychotic drugs without cardiac side effects. This proposal will use a high throughput thallium flux assay developed for KCNH2 to screen compounds that modulate the activity of KCNH2 3.1. The wild type KCNH2 channel will also be screened in parallel to help define the selective modulators of this KCNH2 3.1 potassium channel. The resulting compounds will be validated in electrophysiology experiments. The availability of animal models will allow future testing in vivo for effects on memory and other aspects of animal physiology linked with psychosis. NIH Chemical Genomics Center [NCGC] NIH Molecular Libraries Probe Centers Network [MLPCN] MLPCN Grant: MH096539 Assay Submitter (PI): James Barrow, Johns Hopkins University, Lieber Institute for Brain Development
U2OS cells were resuspended in cell media containing 10% fetal calf serum (FCS) at a concentration of 2 million cells / mL. The solution was treated with the mutant (3.1) virus at 1.77 x 10^8 / mL and allowed to incubate at room temperature in the dark. After 4 hours of incubation, DMEM + 10% fetal bovine serum (FBS) was added to the cell solution. Three microliter was then dispensed into a 1536 tissue culture treated black assay plates which were incubated overnight at 37 C. Two microliter of loading buffer (HBSS + HEPES + Red40 dye quencher + FluxOr dye) was added and the assay plates were incubated for 45 min at room temperature in the dark. […] A stimulation buffer was added to the plate and the second kinetic read (2 min) was obtained. The rate constant was calculated from the kinetic reads and normalized to the positive and negative DMSO controls.
(In general: qHTS replaces the single test concentration by a dilution series.)
Consider `Cc1ccc(NC(=O)Cn2sc3ccccc3c2=O)cc1`, for which the activity change was 8.97% (inactive). The figure for `CSc1ncc(C(=O)Nc2ccc(C)cc2C)c(C)n1` is -183% (active).

`Nc1nonc1-n1nnc(C(=O)N/N=C\c2ccncc2)c1CN1CCCCC1`: the activity change was -0.869% (inactive). The figure for `C[C@@H]1CN([C@H](C)CO)C(=O)CCCn2cc(nn2)CO[C@H]1CN(C)S(C)(=O)=O` is 21.6% (inactive); for `Cc1ccc(/C=C/C(=O)Nc2cc(S(=O)(=O)N3CCCCCC3)ccc2OCC(F)(F)F)o1` it is -83.4% (active); for `COc1ccc(Cl)cc1NC(=O)CN(C)C(=O)c1cn(-c2ccccc2)nc1-c1cccs1` it is -9.77% (inactive). To `CCOC(=O)N1CCN(CC(=O)Nc2ccc(F)cc2)CC1` belongs -43.8% (inactive).

Consider `Cc1cccc(N(CC(=O)N2CCCC2)S(C)(=O)=O)c1C`, for which the activity change was -8.33% (inactive). As for `COc1ccc(CCNC(=O)COC(=O)C2CCCCC2)cc1`, the activity change was 8.75% (inactive). To `Cc1cccc(N2CCC(NCc3c(C(=O)N4CCCCC4)nc4c(C)cccn34)CC2)c1` belongs -70.6% (active). To `Cc1ccc(S(=O)(=O)N2C[C@@H](C)[C@]3(C2)[C@H](O)[C@H](OC(=O)NCc2ccccc2)C[C@H]2C(=O)N(c4ccccc4)C(=O)[C@H]23)cc1` belongs 5.25% (inactive); to `CCOC(=O)c1c(NC(=O)COC(=O)c2ccc(S(=O)(=O)C(F)F)cc2)sc(C(=O)N(C)C)c1C`, -12.2% (inactive); to `CCCCN(C)CCCNC(=O)c1cc(-c2cccs2)nc2ccccc12`, -71.7% (active). To `CC(C)=CCCC(C)CN1CCC(n2nccc2NC(=O)c2ccccc2)CC1` (configuration not stated) belongs -34.5% (inactive); to `NC(CSC(c1ccccc1)(c1ccccc1)c1ccc(-c2ccccc2)cc1)C(=O)O` (configuration not stated), -0.906% (inactive).

`CC(C)c1cc(C(=O)N(C)C2CCCN(Cc3ccccc3F)C2)n(C)n1` (configuration not stated): the activity change was -13.2% (inactive).

Consider `CCOC(=O)N1CCN(Cc2nc3cc(NC(C)=O)ccc3n2C)CC1`, for which the activity change was 8.13% (inactive). To `CN(C)C(CNC(=O)c1cccc(S(=O)(=O)N2CCc3ccccc3C2)c1)c1ccccc1` (configuration not stated) belongs -1.69% (inactive); to `COc1ccc(C(CNC(=O)c2ccc(OCc3cscn3)cc2)N2CCCC2)cc1` (configuration not stated), -4.07% (inactive). To `Cc1noc(C)c1COc1cccc(C(=O)Nc2cccnc2)c1` belongs 5.81% (inactive). To `COc1cccc(-n2c(SCC(=O)NC3CCCCC3)nc3n[nH]c(C)c3c2=N)c1` belongs 13.7% (inactive); to `O=C(Nc1cccc(NC(=O)c2ccccc2[N+](=O)[O-])c1)c1ccccc1Cl`, -165% (active); to `Cc1ccccc1Nc1nc(N)nc(CN2CCN(c3ccccn3)CC2)n1`, -0.0863% (inactive). As for `CCn1c(CN2C(=O)CSc3ccccc32)n[nH]c1=S`, the activity change is -86.9% (active). To `Cc1cc(/C=C2/SC(=O)N(CC(=O)OC(C)C)C2=O)c(C)n1C` belongs -7.88% (inactive); to `CC(=O)c1ccccc1NC(=O)COC(=O)C1COc2ccccc2O1` (configuration not stated), -5.39% (inactive). To `O=C(c1ccc(N2CCOCC2)c([N+](=O)[O-])c1)N1CCN(c2ccccc2F)CC1` belongs 1.08% (inactive); to `CCOC(=O)C1CCN(C(=O)COc2cc(C)c(Br)c(C)c2)CC1`, -6.53% (inactive). For `COc1ccc(-n2cc(CN(C)Cc3n[nH]c(=O)[nH]3)c(-c3cccc(F)c3)n2)cc1`, the activity change was -14.7% (inactive). Take `COc1ccc(CN2CCC(n3nccc3NC(=O)CCCc3ccccc3)CC2)cc1C`: the activity change was -86.2% (active). To `Cc1ccc(-c2ccc(CN3C(C)C(=O)N(Cc4cn(CCC5OCCCO5)nn4)CCS3(=O)=O)cc2)cc1` (configuration not stated) belongs -4.85% (inactive); to `CCc1ccc(S(=O)(=O)Nc2cc3c(cc2N2CCCCC2)n(C)c(=O)c(=O)n3C)cc1`, -8.37% (inactive). On to `Cn1c(SCC(=O)N2CCOCC2)nnc1-c1ccc(NC(=O)c2ccccc2F)cc1`, for which the activity change is 7.57% (inactive). The figure for `CCC(C)(C)n1nnnc1C(c1ccccc1OC)N1CCSCC1` (configuration not stated) is -86.1% (active); for `CCN1C(=O)[C@H]2[C@@H](c3ccc(C(F)(F)F)cc3)N[C@]3(CCCN(Cc4ccc(Br)cc4)C3=O)[C@H]2C1=O` it is -2.79% (inactive). The figure for `COC(=O)N(C)C[C@@H]1OCc2cnnn2CCCC(=O)N([C@@H](C)CO)C[C@@H]1C` is 5.22% (inactive). Consider `N#CCSc1ccccc1NC(=O)CN1C(=O)NC(CCc2ccccc2)C1=O` (configuration not stated), for which the activity change is 0.381% (inactive).

With `Cc1sc2nc(-c3ccccc3F)oc(=O)c2c1C`, the activity change was 9.16% (inactive). Turning to `CCN(C(=O)COC(=O)CCOc1cccc(C)c1)c1c(N)n(Cc2ccccc2)c(=O)[nH]c1=O`, the activity change was 11.4% (inactive). Take `COc1ccc(-n2c(-c3ccc(Cl)cc3)n[nH]c2=S)c(OC)c1`: the activity change was -3.64% (inactive).

`CN(C)CCN(C(=O)CN1C(=O)c2ccccc2C1=O)c1nc2cc3c(cc2s1)OCCO3`: the activity change was 4.48% (inactive). The figure for `Cc1ccc(C(c2nnnn2CS(=O)(=O)c2ccc(C)cc2)N2CCC(C)CC2)cc1` (configuration not stated) is -72.8% (active). To `COc1ccc(NC(=O)C[C@H]2C(=O)N(CCc3ccccc3)C[C@@H]2C)cc1` belongs 5.84% (inactive). To `Cc1cc2c(cc1C)N(Cc1ccccc1)C1=NCCCN12` belongs -15.2% (inactive); to `C[C@H](CO)N1C[C@H](C)[C@H](CN(C)C(=O)c2ccncc2)OCc2ccccc2-c2c(n(C)c3ccccc23)C1=O`, -0.608% (inactive).

Consider `CC(OC(=O)c1cccnc1Cl)C(=O)NC1CCCCC1` (configuration not stated), for which the activity change was 22.3% (inactive).

As to `CCOc1ccc(CN2CCN(CCCc3ccccc3)C(CCO)C2)cc1` (configuration not stated), the activity change is -77.7% (active). Regarding `COc1ccc(S(=O)(=O)N2CCCCC2)cc1NC(=O)COc1ccccc1`, the activity change is -11.6% (inactive). Regarding `Cc1ccc(C(=O)N2CCCc3ccccc32)c(Cl)c1`, the activity change was 1.37% (inactive). To `COC(=O)c1cccc(NC(=O)CN2CCC(NC(=O)c3cc(OC)c(OC)c(OC)c3)CC2)c1` belongs -11.4% (inactive); to `O=C(N/N=C/c1ccc2c(c1)OCO2)C(=O)N1CCCC1`, -5.78% (inactive); to `Cc1cccc(N2C(=O)N3[C@H](c4ccc(F)cc4)[C@@H]4C(=O)N(C5CCCCC5)C(=O)[C@@H]4[C@]3(Cc3ccccc3)C2=O)c1`, -81.5% (active).

Take `COc1ccc(S(=O)(=O)N2CCC(C(=O)NCCC(=O)NCCc3cccc(F)c3)CC2)cc1`: the activity change was -0.519% (inactive). `COc1ccccc1-n1c(SCC(=O)Nc2ccc(Cl)cc2)nc(O)c(Cc2ccccc2)c1=O`: the activity change was 4.83% (inactive). To `Cc1cc(Nc2ccc(C)c(C)c2)n2ncnc2n1` belongs 30.4% (inactive); to `COc1ccc(CN2CCC(c3nc4ccc(Cl)cc4[nH]3)CC2)cc1`, -98.1% (active).

Take `N=c1n(CCc2ccccc2)c2ccccc2n1Cc1ccccc1F`: the activity change is -48.9% (inactive). In the case of `C[C@@H]1CN([C@H](C)CO)S(=O)(=O)c2ccc(C#CC3CCCCC3)cc2O[C@H]1CN(C)C(=O)Cc1ccncc1`, the activity change was -2.79% (inactive). The figure for `C[C@H](CO)N1C[C@H](C)[C@@H](CN(C)C(=O)c2cccc(F)c2)Oc2cc(-c3cncnc3)ccc2S1(=O)=O` is -2.89% (inactive); for `O=C(CN1CCN(c2ccccc2)CC1)Nc1ccc(F)cc1` it is 0.316% (inactive). As to `O=C1NN(c2ccccc2)C(=O)/C1=C/c1ccc(-c2cccc(C(=O)O)c2)o1`, the activity change was 28.7% (inactive). The figure for `Cc1cccc(S(=O)(=O)N(C)C[C@@H]2OCc3cnnn3CCCC(=O)N([C@H](C)CO)C[C@@H]2C)c1` is 15.7% (inactive). The figure for `CCOC(=O)Cn1c(-c2cccnc2Cl)nc2ccccc21` is -86.5% (active); for `CCOC(=O)CSc1nnc(CNC(=O)c2ccco2)n1-c1ccc(F)cc1` it is -10.2% (inactive).

For the compound `CC12C(=O)N(c3ccccc3)C(=O)C1C(c1ccccc1)N1CCCN12` (configuration not stated), the activity change was 2.73% (inactive). `CCN(CC)C(=O)C1=C(C)N(Cc2ccc(C(C)(C)C)cc2)C(=O)C(CC(=O)NCc2cccc3ccccc23)C1` (configuration not stated): the activity change is -13.1% (inactive).

Consider `O=C1c2ccccc2C(=O)c2c1cccc2N1CCN(Cc2ccccc2)CC1`, for which the activity change was -89.4% (active). On to `O=C(CSc1nnc(-c2cccnc2)n1Cc1ccco1)c1ccc(Cl)c(Cl)c1`, for which the activity change was -12.1% (inactive).

As to `CNC(=O)/C(=C\C=C\c1ccccc1)NC(=O)c1ccc([N+](=O)[O-])cc1`, the activity change was -78.9% (active). The figure for `COc1ccc(NC(=O)N(C)C[C@H]2Oc3ncc(C#C[C@@H](C)O)cc3C(=O)N([C@H](C)CO)C[C@H]2C)cc1` is -1.97% (inactive); for `Cc1ccc(CCNC(=O)CN2C(=O)CSc3ccc(S(=O)(=O)N4CCOCC4)cc32)cc1` it is 4.19% (inactive); for `COc1ccc(-c2[nH]nc3c2C(c2ccncc2)C(C#N)=C(N)O3)cc1` (configuration not stated) it is 4.99% (inactive).

Turning to `CCOC(=O)c1c(S(=O)(=O)Nc2ccc(CN3CCC(C)CC3)cc2)c(C)n(C)c1C`, the activity change was -4.58% (inactive). The figure for `CCN(CC(=O)Nc1ccc(NC(C)=O)cc1)C(=O)C1CC(=O)N(c2ccc3c(c2)OCCO3)C1` (configuration not stated) is 0.735% (inactive). `CN(C)/C=C(/C(=O)c1ccccc1Cl)S(C)(=O)=O`: the activity change was -180% (active).

Regarding `Cc1ccc(CN(C)Cc2cc(=O)oc3cc(C)c(Cl)cc23)cc1`, the activity change is -12.5% (inactive). The figure for `O=C(Nc1ccc2c(c1)[C@@H]1C[C@@H](CC(=O)N3CCCCC3)O[C@@H](CO)[C@@H]1O2)NC1CCCCC1` is 7.85% (inactive); for `C[C@H]1NS(=O)(=O)c2cc(Cl)ccc2O[C@@H]1c1ccccc1` it is -5.74% (inactive); for `CN1OC[C@@H]2CN[C@H](c3ccc(-c4ccccc4)cc3)C[C@@H]21` it is -8.66% (inactive). The figure for `COc1ccc(-c2ccc(CN3C(CC(C)C)C(=O)N(Cc4cn(CC5CCCCC5)nn4)CCS3(=O)=O)cc2)cc1` (configuration not stated) is -16.5% (inactive). To `Cc1ccc(C(=O)N/C(=C\c2ccc(F)cc2)C(=O)NCCN2CCOCC2)cc1` belongs -89.5% (active).

For the compound `O=C(COC(=O)c1ccc(F)cc1)Nc1ccc2c(c1)OCO2`, the activity change is -1.18% (inactive). The figure for `CCn1c(CNC(=O)c2ccccc2)nnc1SCC(=O)N1CCN(c2ccccc2)CC1` is -7.37% (inactive); for `COc1ccc(C(=O)NC2CC2)cc1OC1CCN(C/C=C/c2ccccc2)CC1` it is -96.9% (active); for `COc1ccc(OC)c(C(=O)NC2CCCc3c2cnn3-c2cc(C)cc(C)c2)c1` (configuration not stated) it is -6.38% (inactive). For the compound `Cc1ccc(S(=O)(=O)N2C[C@H]3n4c(=O)ccc(=O)n4C[C@H](OC(=O)NC4CCCC4)[C@@]3(O)C2)cc1`, the activity change was -5.45% (inactive). On to `O=C(CCc1ccccc1)Nc1ccnn1C1CCN(Cc2ccc(OCCO)cc2)CC1`, for which the activity change is -97.2% (active).

Source of the values: PubChem BioAssay AID720553 (National Center for Advancing Translational Sciences (NCATS), 2013).
